From PubChem BioAssay (NCATS)
Values joined by “and” are separate entries in the source; they are usually repeats but may differ in a detail not shown here. Equal values may be shown once. Inconclusive results are not listed. Active and inactive are the calls of the source. Unless noted, calls follow the shape of the dose curve; as a rule, active = well fitted curve in the direction sought with a large enough effect; inconclusive = small, poorly fitted or top-dose-only effect, or another doubt; inactive = no such curve, though single readings can be large; an effect the other way counts as inactive or inconclusive. Where a SMILES comes first, the peptide text is derived from it. [ ]: non-standard residue; d: D form. pGlu = O=C1CC[C@@H](C(=O)O)N1

Key:
[1] = qHTS assay for measurement of the activity of small molecule inhibitors on Zika virus induced Caspase-3 activity in human astrocytoma cells (AID 1224859)
Summary of the method: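 SNB-19 astrocytoma cells, 250/well, pretreated 1 h with compounds, then Zika virus at 2 FFU/cell for 6 h at 37 C; Caspase-Glo 3/7 luminescence after 30 min; percent inhibition normalised to uninfected and infected controls.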

[2] = NS1 protein of Zika virus - qHTS assay to identify small molecule inhibitors in human HEK 293 cells (AID 1347053); also: nearly all actives have a fitted effect of over 55% in size; also: potency is read from the fitted curve at half-maximal effect
Summary of the method: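 In this cell-based screen, HEK 293 cultures received compound for one hour before Zika MR766 at MOI = 0.5. NS1 was quantified 24 hours later by TR-FRET, normalized to virus-free wells and infected wells.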

[3] = qHTS of pediatric cancer cell lines to identify multiple opportunities for drug repurposing: Primary screen for DAOY cells (AID 1347090); also: nearly all actives have a fitted effect of over 55% in size; also: potency is read from the fitted curve at half-maximal effect
Summary of the method: (§1)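 Eight- or eleven-point concentration series, 48 h treatment at 37 degrees C in growth media; readout CellTiter-Glo luminescence. Potency and efficacy were taken from the concentration-response curves.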

[4] = qHTS of pediatric cancer cell lines to identify multiple opportunities for drug repurposing: Primary screen for SJ-GBM2 cells (AID 1347091); also: potency is read from the fitted curve at half-maximal effect
Summary of the method: as §1

[5] = qHTS of pediatric cancer cell lines to identify multiple opportunities for drug repurposing: Primary screen for A673 cells (AID 1347092); also: nearly all actives have a fitted effect of over 45% in size; also: potency is read from the fitted curve at half-maximal effect
Summary of the method: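 48 h compound exposure, A673, 500-1,000 cells/well, 37 degrees C/5% CO2. MIPE: 11-point, 0.78 nM-46 µM; NPC: 8-point, 0.59 nM-46 µM (final). Readout CellTiter-Glo luminescence after 15 min RT.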

[6] = qHTS of pediatric cancer cell lines to identify multiple opportunities for drug repurposing: Primary screen for BT-37 cells (AID 1347094); also: potency is read from the fitted curve at half-maximal effect
Summary of the method: (§2)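 Phenotypic viability qHTS, 48 h compound exposure, CellTiter-Glo luminescence read-out; multi-concentration dosing so that potency and efficacy derive directly from the primary screen's curves.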

[7] = qHTS of pediatric cancer cell lines to identify multiple opportunities for drug repurposing: Primary screen for NB-EBc1 cells (AID 1347095); also: potency is read from the fitted curve at half-maximal effect
Summary of the method: as §2

[8] = qHTS of pediatric cancer cell lines to identify multiple opportunities for drug repurposing: Primary screen for U-2 OS cells (AID 1347096); also: nearly all actives have a fitted effect of over 50% in size; also: potency is read from the fitted curve at half-maximal effect
Summary of the method: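 Cells (500-1,000/well) in growth media were settled 5 h at 37 degrees C, then given compounds for 48 h. Viability was read as CellTiter-Glo luminescence. Primary runs used MIPE at 11 points (0.78 nM-46 µM) and NPC at 8 points (0.59 nM-46 µM); follow-ups used 11 points.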

[9] = qHTS of pediatric cancer cell lines to identify multiple opportunities for drug repurposing: Primary screen for Saos-2 cells (AID 1347097); also: nearly all actives have a fitted effect of over 40% in size; also: potency is read from the fitted curve at half-maximal effect
Summary of the method: as §2

[10] = P-glycoprotein substrates identified in KB-8-5-11 adenocarcinoma cell line, qHTS therapeutic library screen (AID 1346987); also: nearly all actives have a fitted effect of over 65% in size; also: potency is read from the fitted curve at half-maximal effect
Summary of the method: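 Human cervical adenocarcinoma KB-8-5-11 cells, selected in colchicine to over-express P-gp and assayed without it, were exposed for 72 h to titrated compounds. An ATP-based luminescent viability signal gave AC50.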

[11] = qHTS of pediatric cancer cell lines to identify multiple opportunities for drug repurposing: Primary screen for TC32 cells (AID 1347089); also: nearly all actives have a fitted effect of over 60% in size
Summary of the method: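 In the primary qHTS, MIPE compounds were tested at 11 concentrations (0.78 nM to 46 µM) and NPC compounds at 8 (0.59 nM to 46 µM) on TC32 cells for 48 h. CellTiter-Glo luminescence gave viability.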

[12] = qHTS of pediatric cancer cell lines to identify multiple opportunities for drug repurposing: Primary screen for SK-N-MC cells (AID 1347093); also: potency is read from the fitted curve at half-maximal effect
Summary of the method: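 Metabolically active cells were quantified by ATP-dependent luminescence (CellTiter-Glo, 15 min at room temperature) following 48 h treatment. Cells had been plated at 500-1,000 per well and settled for 5 h beforehand.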

[13] = Natriuretic polypeptide receptor (hNpr1) antagonism - Pilot counterscreen GloSensor control cell line (AID 1347045; calls by dose curve; also: series mostly up to about 38 µM)
Summary of the method: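 The SNP-driven cGMP luminescence signal (50 uM, 20 min, room temperature) was measured in GloSensor HEK293 control cells. Compounds were tested as a LOPAC titration series and preincubated for 30-50 min.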

[14] = target: Atrial natriuretic peptide receptor 1 (Homo sapiens) (UniProt P16066); test: Natriuretic polypeptide receptor (hNpr1) antagonism - Pilot screen (AID 1347049; calls by dose curve;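 also: HEK293 cells with hNpr1 and GloSensor cGMP luciferase stimulated by 0.1 nM hNppA; agonist-evoked cGMP luminescence read 20 min after hNppA addition; series mostly up to about 58 µM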)
Summary of the method: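 Cells expressing receptor plus cGMP biosensor are seeded and incubated overnight at 37C, then loaded with GloSensor reagent (2% final) at room temperature for 2 h. Library compounds go on for 30 min. A pre-read precedes agonist (hNppA, 0.1 nM final) and a 20-min readout.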

[15] = target: Atrial natriuretic peptide receptor 2 (Homo sapiens) (UniProt P20594); test: Natriuretic polypeptide receptor (hNpr2) antagonism - Pilot subtype selectivity assay (AID 1347050; calls by dose curve)
Summary of the method: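 Read-out: GloSensor luminescence (CCD imager), baseline vs post-stimulation. HEK293 cells expressing hNpr2; compounds pre-incubated 30-50 min at ambient temperature; hNppC 1 nM final, 20 min.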

[16] = target: T1, Tyrosine-protein phosphatase non-receptor type substrate 1 (Homo sapiens) + Leukocyte surface antigen CD47 (Homo sapiens) (UniProt P78324+Q08722); test: CD47-SIRPalpha protein protein interaction - LANCE assay qHTS validation (AID 1347057; active = well fitted curve in the direction sought with a large enough effect in the signal ratio, with a control signal flat, not every such curve was filed as active; the % refers to the signal ratio; also: series mostly up to about 38 µM)
Summary of the method: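 Inhibition of soluble CD47/SIRPalpha ectodomain association by titrated compounds, measured as 665/615 nm time-resolved FRET ratio after sequential 30 min room-temperature incubations.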

[17] = target: T1, Tyrosine-protein phosphatase non-receptor type substrate 1 (Homo sapiens) + Leukocyte surface antigen CD47 (Homo sapiens); test: CD47-SIRPalpha protein protein interaction - Alpha assay qHTS validation (AID 1347059);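 also: bead proximity luminescence from CD47 binding SIRPalpha after compound preincubation with SIRPalpha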
Summary of the method: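 In PBS (pH 7.4) with 0.05% IGEPAL CA-630, compound is preincubated with biotin-Avi-SIRPalpha ectodomain before His-CD47 ectodomain and affinity beads are added. Light-protected room-temperature incubations; AlphaScreen readout.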

Measured: Potency

T1 sequence (P78324 whole entry, looked up, the tested form may be a part): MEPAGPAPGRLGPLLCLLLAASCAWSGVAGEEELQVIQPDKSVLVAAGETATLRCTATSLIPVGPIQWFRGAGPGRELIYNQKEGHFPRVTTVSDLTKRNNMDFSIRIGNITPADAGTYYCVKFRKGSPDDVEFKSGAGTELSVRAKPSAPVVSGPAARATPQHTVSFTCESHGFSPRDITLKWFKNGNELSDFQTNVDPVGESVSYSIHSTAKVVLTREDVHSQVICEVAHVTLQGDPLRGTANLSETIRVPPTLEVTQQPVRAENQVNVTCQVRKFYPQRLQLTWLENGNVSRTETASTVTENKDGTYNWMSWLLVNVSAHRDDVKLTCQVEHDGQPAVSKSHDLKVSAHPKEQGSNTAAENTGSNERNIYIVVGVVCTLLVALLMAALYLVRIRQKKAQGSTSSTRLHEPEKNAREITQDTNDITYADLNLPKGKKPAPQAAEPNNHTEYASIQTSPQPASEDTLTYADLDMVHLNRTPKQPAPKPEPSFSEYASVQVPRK
T1 sequence (Q08722 whole entry, looked up, the tested form may be a part): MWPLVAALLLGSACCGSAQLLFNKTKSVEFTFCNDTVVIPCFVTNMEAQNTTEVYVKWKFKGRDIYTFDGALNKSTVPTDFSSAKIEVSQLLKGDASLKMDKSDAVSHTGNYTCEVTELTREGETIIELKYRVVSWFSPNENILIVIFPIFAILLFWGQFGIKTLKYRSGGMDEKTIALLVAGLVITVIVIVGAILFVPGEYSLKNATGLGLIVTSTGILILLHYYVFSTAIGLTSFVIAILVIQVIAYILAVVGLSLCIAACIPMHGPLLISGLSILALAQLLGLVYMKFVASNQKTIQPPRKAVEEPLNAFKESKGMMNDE
Sequence of Atrial natriuretic peptide receptor 2 (Homo sapiens) (P20594 whole entry, looked up): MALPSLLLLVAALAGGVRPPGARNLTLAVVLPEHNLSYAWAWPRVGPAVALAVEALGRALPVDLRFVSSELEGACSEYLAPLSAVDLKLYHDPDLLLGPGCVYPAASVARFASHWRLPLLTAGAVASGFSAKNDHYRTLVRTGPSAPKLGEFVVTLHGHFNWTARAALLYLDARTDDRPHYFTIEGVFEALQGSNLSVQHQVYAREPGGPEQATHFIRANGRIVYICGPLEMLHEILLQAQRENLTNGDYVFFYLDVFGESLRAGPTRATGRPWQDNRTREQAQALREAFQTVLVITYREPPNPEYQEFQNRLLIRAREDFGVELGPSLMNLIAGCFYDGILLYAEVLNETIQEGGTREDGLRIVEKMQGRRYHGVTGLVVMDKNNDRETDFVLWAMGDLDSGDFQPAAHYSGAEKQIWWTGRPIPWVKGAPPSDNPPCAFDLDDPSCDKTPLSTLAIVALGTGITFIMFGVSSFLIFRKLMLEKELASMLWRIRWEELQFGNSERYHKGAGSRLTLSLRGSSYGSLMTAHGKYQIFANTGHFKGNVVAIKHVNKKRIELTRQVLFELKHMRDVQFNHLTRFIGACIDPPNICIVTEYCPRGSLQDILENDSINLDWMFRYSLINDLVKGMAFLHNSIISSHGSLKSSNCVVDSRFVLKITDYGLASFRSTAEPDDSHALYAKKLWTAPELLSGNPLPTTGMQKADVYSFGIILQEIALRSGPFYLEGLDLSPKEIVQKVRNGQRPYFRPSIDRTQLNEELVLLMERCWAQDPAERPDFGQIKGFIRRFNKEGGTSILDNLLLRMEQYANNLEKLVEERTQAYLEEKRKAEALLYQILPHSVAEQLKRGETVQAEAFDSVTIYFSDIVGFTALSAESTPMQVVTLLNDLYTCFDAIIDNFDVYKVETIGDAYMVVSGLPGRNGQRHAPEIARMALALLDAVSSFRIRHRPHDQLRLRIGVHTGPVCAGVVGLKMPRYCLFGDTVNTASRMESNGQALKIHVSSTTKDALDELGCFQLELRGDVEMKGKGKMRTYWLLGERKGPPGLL
Sequence of Atrial natriuretic peptide receptor 1 (Homo sapiens) (P16066 whole entry, looked up): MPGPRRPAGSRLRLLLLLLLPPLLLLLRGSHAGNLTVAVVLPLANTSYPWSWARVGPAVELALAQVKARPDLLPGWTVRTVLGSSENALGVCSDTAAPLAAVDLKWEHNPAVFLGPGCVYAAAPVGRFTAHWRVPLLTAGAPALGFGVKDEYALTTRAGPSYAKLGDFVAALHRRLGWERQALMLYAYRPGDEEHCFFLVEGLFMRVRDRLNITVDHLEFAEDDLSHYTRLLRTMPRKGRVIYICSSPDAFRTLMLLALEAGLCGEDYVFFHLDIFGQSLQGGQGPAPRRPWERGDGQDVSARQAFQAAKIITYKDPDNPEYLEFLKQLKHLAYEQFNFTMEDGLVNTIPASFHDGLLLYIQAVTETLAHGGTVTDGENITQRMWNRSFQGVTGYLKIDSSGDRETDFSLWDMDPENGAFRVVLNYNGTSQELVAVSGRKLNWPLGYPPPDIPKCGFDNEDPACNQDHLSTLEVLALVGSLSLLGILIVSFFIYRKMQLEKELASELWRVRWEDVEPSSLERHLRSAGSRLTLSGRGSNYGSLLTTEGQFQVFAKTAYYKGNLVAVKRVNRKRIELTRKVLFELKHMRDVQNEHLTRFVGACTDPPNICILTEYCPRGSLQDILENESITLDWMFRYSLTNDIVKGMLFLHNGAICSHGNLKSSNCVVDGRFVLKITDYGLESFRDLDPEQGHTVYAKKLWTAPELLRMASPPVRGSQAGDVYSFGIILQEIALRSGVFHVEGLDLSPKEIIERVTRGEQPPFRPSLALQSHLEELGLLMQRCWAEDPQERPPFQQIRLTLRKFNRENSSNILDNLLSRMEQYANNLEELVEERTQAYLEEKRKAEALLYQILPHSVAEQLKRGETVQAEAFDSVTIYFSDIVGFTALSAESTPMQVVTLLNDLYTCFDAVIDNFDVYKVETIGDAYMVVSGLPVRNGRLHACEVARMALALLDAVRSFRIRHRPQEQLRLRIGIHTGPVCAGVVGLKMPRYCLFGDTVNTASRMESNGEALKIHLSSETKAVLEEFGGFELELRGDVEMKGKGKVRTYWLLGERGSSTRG

COc1cc2c(cc1OC)C(=O)CC2
inactive: [1] | [2] | [3] | [4] | [5] | [6] | [7] | [8] | [9]

CC(C)OC(=O)c1cc2c(OCC(O)CNC(C)(C)C)cccc2[nH]1 (stereo unspecified)
not listed: [5] | [9] | [13] | [14] | [15] | [16] | [17]
inactive: all other assays above

O=C1NCCN1CCN1CCC(c2cn(-c3ccc(F)cc3)c3ccc(Cl)cc23)CC1
inactive: [1]
active: [10] 18.4 µM and 20.6 µM | [2] 7.08 µM | [4] 10.6 µM | [12] 6.68 µM | [7] 21.1 µM | [9] 21.1 µM

CCNC(=O)[C@@H]1CCCN1C(=O)[C@H](CCCN=C(N)N)NC(=O)[C@H](CC(C)C)NC(=O)CNC(=O)[C@H](Cc1ccc(O)cc1)NC(=O)[C@H](CO)NC(=O)[C@H](Cc1c[nH]c2ccccc12)NC(=O)[C@H](Cc1cnc[nH]1)NC(=O)[C@@H]1CCC(=O)N1 ([pGlu]HWSYGLRP-NHEt)
not listed: [10] | [13] | [14] | [15] | [16] | [17]
inactive: all other assays above

Oc1ccc(CCNCCCCCCNCCc2ccccc2)cc1O
active: [12] 23.7 µM
inactive: [1] | [10] | [2] | [3] | [6] | [7] | [8]

CCCCCCCCCCCCCCCCCCNC(=O)OC1CCN(C(=O)OC[C@H](COC(=O)N(Cc2cccc[n+]2CC)C(=O)c2ccccc2OC)OC)CC1
active: [5] 8.41 µM | [12] 8.41 µM | [9] 23.7 µM
inactive: [1]

CC(C)C(=O)Nc1cccc(C(F)(F)F)c1
not listed: [10] | [13] | [14] | [15] | [16] | [17]
inactive: all other assays above

CCOc1ncc(F)c(=O)[nH]1
not listed: [10] | [13] | [14] | [15] | [16] | [17]
inactive: all other assays above

N[C@@H](Cc1cc(I)c(O)c(I)c1)C(=O)O
not listed: [9] | [12] | [13] | [14] | [15] | [16] | [17]
inactive: all other assays above

COc1ccccc1N1CCN(CCN2C(=O)CC3(CCCC3)CC2=O)CC1
inactive: [10] | [13] | [14] | [15] | [2] | [16] | [17]

O=C(O)c1cn(C2CC2)c2cc(Cl)c(F)cc2c1=O
not listed: [10] | [12] | [13] | [14] | [15] | [16] | [17]
inactive: all other assays above

CC(C)(C)c1ccc(C(=O)CCCCl)cc1
not listed: [9] | [10] | [13] | [14] | [15] | [16] | [17]
inactive: all other assays above

C=CCOc1cc(Cl)ccc1C(=O)NCCN(CC)CC
inactive: [1] | [2] | [11] | [3] | [4] | [5] | [6] | [7] | [9]

CO/N=C(/C(=O)N[C@@H]1C(=O)N2C(C(=O)OCOC(=O)C(C)(C)C)=C(C)CS[C@H]12)c1csc(N)n1
active: [12] 26.6 µM
not listed: [2] | [13] | [14] | [15] | [16] | [17]
inactive: all other assays above

CCCCCCCCCCCCCCCC[n+]1ccccc1
inactive: [1]
active: [3] 16.8 µM | [5] 1.68 µM | [12] 5.31 µM | [6] 15.5 µM | [7] 18.8 µM | [8] 21.1 µM | [9] 15 µM

N#Cc1cc(NC(=O)C(=O)O)c(Cl)c(NC(=O)C(=O)O)c1
not listed: [10] | [12] | [13] | [14] | [15] | [16] | [17]
inactive: all other assays above

O=C(O)c1ccccc1Nc1cc(Cl)ccc1C(=O)O
active: [12] 8.2 µM | [9] 9.2 µM
inactive: [1] | [10] | [2] | [11] | [4] | [5] | [7] | [8]

CCC1(c2cnc[nH]2)Cc2ccccc2C1
inactive: [1] | [2] | [11] | [3] | [4] | [5] | [6] | [7] | [8]

CSc1ccc(/C=C2/C(C)=C(CC(=O)O)c3cc(F)ccc32)cc1
not listed: [7] | [8] | [13] | [14] | [15] | [16] | [17]
inactive: all other assays above

C1=CC2C3C=CC(C3)C2C1 (stereo unspecified)
not listed: [1] | [13] | [14] | [15] | [16] | [17]
inactive: all other assays above

COc1ccc(/C(C)=C/C(=O)O)c(OC)c1
not listed: [2] | [10] | [13] | [14] | [15] | [16] | [17]
inactive: all other assays above
